The panel holds about 83,000 compounds, 20% with a hit somewhere; the sample as a whole holds those more often.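 Note: values are percent growth. 100 is the growth of untreated cells, values between 100 and 0 indicate rising inhibition; between -100 and 0 indicates cell death.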 Active and inactive are the calls of the source. Rule for the calls: active = growth percent below 10; inactive = the rest.
Tested on: HL-60(TB) leukemia
Experiment: NCI-60 one-dose screen, 48 h (100 = growth as untreated, 0 = no growth, -100 = all killed)
Details: 10 µM unless noted

Row | SMILES | growth
1 | CCOC(=O)c1cn2ncnc(Oc3ccc(NC(=O)NCCN4CCN(C)CC4)c(Cl)c3)c2c1C | 96.9% (inactive)
2 | COc1cccc(C(=O)O)c1OC | 106% (inactive)
3 | CN1CCC(COc2cnc(-c3cccc(Cn4nc(-c5cccc(C#N)c5)ccc4=O)c3)nc2)CC1 | 95.3% (inactive)
4 | O=c1oc2c3ccc4cnccc4c3[nH]c2c2ccccc12 | 27.1% (inactive)

— PubChem BioAssay (NCI)
